Consider 53 compounds from ChEMBL document CHEMBL3988442, “University of Dundee, Small-Polar-MMV Screening Library” (2021).

The whole screen tested about 48,000 compounds, of which about 13,000 (27%) showed an effect of 50% or more. The list shows a part of the results.

This assay concerns Wolbachia pipientis. The experiment in a line: Anti-Wolbachia Cell-Based Screen. Type of assay: functional. More on the design: scale not given: in the data most compounds retested in dose-response had high values. Particulars: 5 µM.
As for `COCC1CN(Cc2c(C)noc2C)Cc2cn(C)nc21` (stereo not drawn), the “Percent Effect” value is on record as 8.994%. The value for `COCCN1C2(CCN(C(=O)c3cccs3)C2)c2ccccc2S1(=O)=O` (stereo not drawn) was 112.6%; that for `Cn1cccc1C(=O)NCc1cn2c(n1)CN(S(=O)(=O)C1CC1)CC2` was -2.289%; that for `Cc1cccc(OC2CCN(C(=O)Cn3ccc4ccccc43)CC2)n1` was 1.872%. With `Cc1cc(C(F)(F)F)nc(CCNC(C)Cn2cncn2)n1` (stereo not drawn), the “Percent Effect” value was 108.9%. The value for `CC(C)CNC(=O)c1cc(Br)c2c(c1)OCCO2` was -6.005%; that for `Cc1noc(CN2CCN(CCS(C)(=O)=O)CC2)n1` was -3.839%; that for `Cc1cc(N2CCCC(N(C)C)C2)n2nccc2n1` (stereo not drawn) was 14.85%. The value for `Cc1cnn(C2CCCN(C(=O)c3ccc(-n4ccnc4)cc3)C2)c1` (stereo not drawn) was 97.92%. The value for `CNS(=O)(=O)c1cc(C(=O)N2CCCCCC2CC(C)C)co1` (stereo not drawn) was 3.036%; that for `CN(Cc1cnn(C)c1)C(=O)C1COCC(=O)N1Cc1ccccc1` (stereo not drawn) was 16.93%; that for `Cc1csc(CN(C)C(=O)C2CCC(=O)N(CCN(C)C)C2)n1` (stereo not drawn) was 2.129%.

Turning to `Cc1ccc(NC2CCN(C(=O)COc3cccc(F)c3)CC2)nn1`, the “Percent Effect” value is recorded as 99.48%. The value for `CC(C(=O)Nc1ccc(C#N)cc1)N1CCc2ccccc21` (stereo not drawn) was -0.338%; that for `COc1cccc(N2CCN(C(=O)C(O)c3ccccc3Cl)CC2=O)c1` (stereo not drawn) was 0.2128%.

For the compound `CN1CCC(N(C)C(=O)c2cnn(-c3ccccc3Br)c2N)CC1`, the “Percent Effect” value was 112.2%. The value for `CN(CC1Cc2ccccc2CN1C)C(=O)CSc1nccn1C` (stereo not drawn) was -6.855%. In the case of `O=c1n(CCNCc2ccc(-c3ccccc3)cc2)nc2ccccn12`, the “Percent Effect” value is on record as 92.23%. The value for `CN1CCN(C(=O)c2cccs2)Cc2ccccc21` was -12.17%; that for `CC(C)CNC(=O)C1=NOC2(CCN(Cc3ccoc3)C2)C1` (stereo not drawn) was 98.99%. Take `CC/C=C(/C)C(=O)NCc1ccnc(OC2CCOCC2)c1`: the “Percent Effect” value was -6.645%. The value for `CCn1ncnc1CN1CCC(CNC(=O)c2cccc(C)n2)C1` (stereo not drawn) was 95.93%; that for `CNC(=O)C1(c2cnccn2)CCCN1C(=O)c1cccnc1OC` (stereo not drawn) was 97.1%; that for `Cc1cc(CC(=O)NCC(O)COc2ccc(F)c(F)c2)no1` (stereo not drawn) was -5.317%. The value for `CCOc1cccc(NC(=O)Cc2cccc(O)c2)n1` was -45.48%; that for `Cc1nc(C(C)(C)NCc2ncc(C(C)C)o2)sc1C` was 0.4552%; that for `Cc1ccnc(Cn2cc(-c3cccc(C(C)N(C)C)c3)nn2)c1` (stereo not drawn) was 12.93%. The value for `Cc1cncc(C(=O)N(c2ccc(F)cn2)C2CCOCC2)c1` was -4.438%; that for `O=C(Cc1cccs1)N1C[C@@H]2COC[C@]2(COCc2cccnc2)C1.O=C(O)C(F)(F)F` was -3.131%; that for `Cc1nnc(CN2CCCC2c2ccsc2)o1` (stereo not drawn) was 42.12%.

In the case of `Cn1cc(-c2nc(CN3CCOC(Cn4cncn4)C3)cs2)cn1` (stereo not drawn), the “Percent Effect” value was determined as 113.5%. With `Cc1nc(CNc2nc(-c3ccco3)nc3c2CCNCC3)n[nH]1`, the “Percent Effect” value amounted to 7.543%. The value for `COc1ccccc1N1CCN(C(=O)Cn2nccc2C)CC1(C)C` was 4.467%; that for `Cc1nc(CSCCC(=O)NCC(=O)NC(C)C)cs1` was 3.002%.

As for `Cn1cnc2c1CCN(C(C(=O)N1CCCCC1)c1ccccc1)C2` (stereo not drawn), the “Percent Effect” value is 18.33%. The value for `CNC(=O)c1cc(C)n(-c2ccccc2)n1` was 92.62%; that for `CS(=O)(=O)Nc1ccc(-n2c(CCCO)nc3ccccc32)cn1` was -0.6251%; that for `COc1c(C)cnc(CNC(=O)CCOCC(C)C)c1C` was 11.08%.

In the case of `CN(CCCNC(=O)c1ccc(C#N)cc1)CC(F)(F)F`, the “Percent Effect” value is -0.8138%.

Regarding `CC(=O)NC1CCN(c2ncnc3c2c(C)nn3C)C1` (stereo not drawn), the “Percent Effect” value worked out at -10.72%.

As for `CN1CCN(C(=O)CCn2nnc3ccccc32)CC(C(N)=O)C1` (stereo not drawn), the “Percent Effect” value was found to be 138.2%.

As for `CCN(Cc1ccc(CN(C)C)cc1)C(=O)c1ccncc1O`, the “Percent Effect” value is recorded as 4.477%. The value for `O=C(Nc1ccc2occc2c1)N1CCCC(O)(CO)CC1` (stereo not drawn) was -15.39%. As for `CCCN1CCCC2(CCN(c3nc(C)nc4ccsc34)C2)C1=O` (stereo not drawn), the “Percent Effect” value is reported as -5.221%. The value for `CC(CCc1ccccc1F)C(=O)NS(=O)(=O)N(C)C(C)C` (stereo not drawn) was -0.5241%; that for `Cc1cc(C(=O)NCCc2cn3nc(C)sc3n2)c(C)o1` was -4.861%.

In the case of `CCSc1ccc(NC(=O)N2CCCC2c2ccncc2)cn1` (stereo not drawn), the “Percent Effect” value worked out at -0.7424%. The value for `CCN(Cc1cnn(CC)c1)C(=O)Cn1c(=O)c(C)nc2ccccc21` was -5.598%; that for `COCCN1CCC(c2ncc(C(=O)N3CCOCC3)c(C)n2)CC1` was 139.1%. The value for `CCOc1ccccc1CC(=O)N1C[C@@H](C(=O)O)[C@H](c2ccncc2)C1` was 102.2%; that for `CC(C)(C)n1nnnc1CN(Cc1ccccc1)Cc1ccccc1Cl` was 144.9%. The value for `CNc1cc(C(=O)N2CCC3(CC2)Nc2ccccc2NC3=O)ccn1` was 27.99%; that for `COc1ccnc(CN2CCCC(CCc3ccc(F)cc3)C2)c1OC` (stereo not drawn) was -12.62%.
